Assay results: PubChem BioAssay (Tox21)
Records with an inconclusive call do not appear. Entries that show only a call come without a potency. Activity calls are given as the source filed them. Calls follow the shape of the dose curve; as a rule, active = well fitted inhibition curve with a large enough effect in the repeat runs; inconclusive = weak or mixed curves; inactive = no such curve, though single readings can be large or run the other way.

experiment: qHTS assay to identify small molecule antagonists of the thyroid receptor (TR) signaling pathway (AID 743065); conditions: GH3.TRE-Luc, T3-stimulated luciferase inhibition, 23.5 h; series mostly up to 70.3 µM; also: nearly all actives have a fitted effect of over 55% in size
Source text: U.S. Tox21 Program National Center for Advancing Translational Sciences [NCATS] NIH Chemical Genomics Center [NCGC] U.S. Environmental Protection Agency [EPA] National Institutes of Environmental Health Sciences [NIEHS] National Toxicology Program [NTP] U.S. Food and Drug Administration [FDA] Tox21 Assay Overview: Thyroid receptor (TR), a nuclear hormone receptor, plays an important role in development, proliferation, differentiation, metabolism, brain function, and cardiovascular system. […] To profile the Tox21 10K compound library in TR signaling, a cell-based GH3-TRE-Luc assay (GH3.TRE-Luc cell line, developed by the laboratory of Dr. Albertinka J. Murk, Wageningen University) was used to measure the inhibition of TR. GH3 (rat pituitary tumor) cells stably expressing a TR activity sensor consisting of two TR response elements and a luciferase reporter gene.
Tox21 Assay Protocol Summary: GH3.TRE-Luc cells were dispensed at 1500 cells/4 uL/well into 1536-well white solid bottom plates using a Multidrop Combi dispenser (Thermo Fisher Scientific Inc., Waltham, MA). After the assay plates were incubated at 37 C for 4 hours, 23 nL of library compound or DMSO controls was transferred to the assay plates by a pintool station (Kalypsys, San Diego, CA), followed by addition of 1 ul of T3 (1 nM, final concentration in the wells) to stimulate TR transactivation. The assay plates were incubated at 37 C for 23.5 h, and then 1 uL of CellTiter-Fluor reagent (Promega, Madision, WI) of measuring cytotoxicity was added to each well using a Bioraptr Flying Reagent Dispenser (FRD) workstation (Beckman Coulter, Indianapolis, IN, USA). The plates were incubated at 37 C and 5% CO2 for additional 30 min, and fluorescence intensity was measured by a ViewLux plate reader (PerkinElmer, Shelton, CT). For measuring luciferase reporter gene activity, 4 uL of ONE-Glo Luciferase Assay reagent (Promega) was added to each well using a Bioraptr FRD (Beckman Coulter), followed by 30 min incubation at room temperature. The luminescence intensity of plates was recorded by a ViewLux plate reader (PerkinElmer, Shelton, CT).
Potency is read from the fitted curve at half-maximal effect.

**Q.** Which Potency does the source give for `CCCSC(=O)N(CCC)CCC` here?
**A.** Its Potency is “inactive”.

**Q.** With `Nc1cc2c3c(c1)C(c1ccccc1)=N[C@@H](NC(=O)c1cccnc1)C(=O)N3CC2` as the molecule, how does the Potency read?
**A.** The Potency was “inactive”.

**Q.** With `Nc1c(Br)cc([N+](=O)[O-])cc1[N+](=O)[O-]` as the molecule, how does the Potency read?
**A.** The Potency was 61.8 µM (active).

**Q.** For `CC(CC(C#N)(c1ccccc1)c1ccccc1)N(C)C` (stereo not given), which Potency is on record?
**A.** Its Potency is 30.5 µM (active).

**Q.** With `CC(COc1ccc(Oc2ccccc2)cc1)Oc1ccccn1` (stereo not given) as the molecule, how does the Potency read?
**A.** The Potency was “inactive”.

**Q.** Which Potency does the source give for `Cc1cc(C)c(C(=O)P(=O)(C(=O)c2c(C)cc(C)cc2C)c2ccccc2)c(C)c1` here?
**A.** The Potency was “inactive”.

**Q.** Which Potency does the source give for `C(CCOCC1CO1)COCC1CO1` (stereo not given) here?
**A.** Its Potency is 42.6 µM (active).

**Q.** For `CN(C)CCc1ccc(O)cc1`, which Potency is on record?
**A.** The Potency was “inactive”.

**Q.** With `CCCCOP(=O)(O)OCCCC` as the molecule, how does the Potency read?
**A.** Its Potency is “inactive”.

**Q.** Which Potency does the source give for `CCN(CC)C(C)C(=O)c1ccccc1` (stereo not given) here?
**A.** Its Potency is “inactive”.

**Q.** For `C1CCC(C2CCCCC2)CC1`, which Potency is on record?
**A.** The Potency was “inactive”.

**Q.** For `CCC(Cl)[N+](=O)[O-]` (stereo not given), which Potency is on record?
**A.** Its Potency is “inactive”.

**Q.** With `CC(=O)CC(c1ccc(Cl)cc1)c1c(O)c2ccccc2oc1=O` (stereo not given) as the molecule, how does the Potency read?
**A.** The Potency was “inactive”.

**Q.** With `COc1ncc(F)c2nc(S(=O)(=O)Nc3c(F)cccc3F)nn12` as the molecule, how does the Potency read?
**A.** Its Potency is “inactive”.

**Q.** Which Potency does the source give for `COC(=O)COc1ccc(Cl)cc1Cl` here?
**A.** The Potency was “inactive”.

**Q.** For `CCOP(=S)(OCC)Oc1ncn(-c2ccccc2)n1`, which Potency is on record?
**A.** The Potency was “inactive”.

**Q.** For `CCCSC(=O)Cl`, which Potency is on record?
**A.** Its Potency is “inactive”.

**Q.** With `C=C(C)[C@@H]1CC=C(C=O)CC1` as the molecule, how does the Potency read?
**A.** Its Potency is “inactive”.

**Q.** With `CC(C)NCC(O)c1ccc(N)c(C#N)c1` (stereo not given) as the molecule, how does the Potency read?
**A.** Its Potency is “inactive”.

**Q.** With `CCSC(=O)N(CC)C1CCCCC1` as the molecule, how does the Potency read?
**A.** The Potency was “inactive”.

**Q.** With `Cc1ncsc1CCCl` as the molecule, how does the Potency read?
**A.** Its Potency is “inactive”.

**Q.** For `O=C1c2ccccc2C(=O)c2ccccc21`, which Potency is on record?
**A.** Its Potency is “inactive”.

**Q.** For `CN(N=O)C(N)=O`, which Potency is on record?
**A.** Its Potency is “inactive”.

**Q.** For `O=C(O)C(Br)CBr` (stereo not given), which Potency is on record?
**A.** Its Potency is “inactive”.

**Q.** Which Potency does the source give for `ClC(Cl)Br` here?
**A.** The Potency was “inactive”.

**Q.** Which Potency does the source give for `COc1cccc2c1cc([N+](=O)[O-])c1c(C(=O)O)cc3c(c12)OCO3` here?
**A.** The Potency was 2.73 µM (active).

**Q.** Which Potency does the source give for `N#CC(CCc1ccc(Cl)cc1)(Cn1cncn1)c1ccccc1` (stereo not given) here?
**A.** Its Potency is 34.4 µM (active).

**Q.** Which Potency does the source give for `OC(Cn1cncn1)(c1ccc(F)cc1)c1ccccc1F` (stereo not given) here?
**A.** Its Potency is “inactive”.

**Q.** Which Potency does the source give for `CCC/C(=N\OCC)C1=C(O)CC(CC(C)SCC)CC1=O` (stereo not given) here?
**A.** The Potency was “inactive”.

**Q.** With `Cc1cc(C)nc(Nc2ccccc2)n1` as the molecule, how does the Potency read?
**A.** Its Potency is “inactive”.

**Q.** For `CC1CCCCC1NC(=O)Nc1ccccc1` (stereo not given), which Potency is on record?
**A.** Its Potency is “inactive”.

**Q.** For `Nc1n[nH]c(N)n1`, which Potency is on record?
**A.** Its Potency is “inactive”.

**Q.** Which Potency does the source give for `ClCCOCOCCCl` here?
**A.** The Potency was “inactive”.

**Q.** Which Potency does the source give for `COC(=O)c1ccccc1S(=O)(=O)NC(=O)Nc1nc(C)cc(C)n1` here?
**A.** The Potency was “inactive”.

**Q.** Which Potency does the source give for `CNC(=O)Oc1ccccc1C1OCCO1` here?
**A.** The Potency was “inactive”.

**Q.** With `CCOP(=S)(OCC)Oc1nc(Cl)n(C(C)C)n1` as the molecule, how does the Potency read?
**A.** Its Potency is “inactive”.

**Q.** With `C=CC1CC=CCC1` (stereo not given) as the molecule, how does the Potency read?
**A.** Its Potency is “inactive”.

**Q.** Which Potency does the source give for `C[C@@H]1CN(C2CCC(C#N)(c3ccc(F)cc3)CC2)CC[C@]1(C(=O)O)c1ccccc1` (stereo not given in full) here?
**A.** The Potency was “inactive”.

**Q.** With `O=C(O)c1ccc2[nH]cc(CCCCN3CC=C(c4ccccc4)CC3)c2c1` as the molecule, how does the Potency read?
**A.** The Potency was “inactive”.

**Q.** For `CN1CCN(C(=O)O[C@H]2c3nccnc3C(=O)N2c2ccc(Cl)cn2)CC1`, which Potency is on record?
**A.** Its Potency is “inactive”.
